Entries with a potency or affinity are not part of this list.

Our source for the Inhibition values is ChEMBL document CHEMBL4513149, “CO-ADD screening of MMV (CH) - MMV compounds” (2021).

One assay has as its system Staphylococcus aureus. Particulars: Concentration 20 uM; ASSAY_TEST Inhibition of Bacterial Growth; detection method Absorption (OD600); MEDIA CAMHB; plate type 384well; NBS; CORNING #3640; time 18 hr.
As to `CC1COC2(CCN(c3nc(=O)c4cc(C(F)(F)F)cc([N+](=O)[O-])c4s3)CC2)O1` (configuration not stated), the Inhibition was determined as 16.17%.

With `COc1ccc(-c2cnc3ccc(NCc4ccc(S(N)(=O)=O)cc4)nn23)cn1`, the Inhibition is reported as 19.01%.

Consider `Cc1noc(C)c1C(=O)N1CCCC(c2[nH]c3c(C)cccc3c2-c2ccncc2)C1` (configuration not stated), for which the Inhibition was determined as 19.72%.

As for `Cc1ccc(S(=O)(=O)n2cc(-c3ccnc(N)c3)c3cc(Br)cnc32)cc1`, the Inhibition worked out at 9.7%.

As to `CC(C)(C)c1cc(C(=O)N2CCN(c3nccnc3C#N)CC2)n(Cc2ccccc2)n1`, the Inhibition was found to be 20.75%.

With `CCCCOC(=O)Nc1cc2nc(C3CCCCC3)[nH]c2cc1N1CCCC1`, the Inhibition came to 9.54%.

As to `Cc1cc2nc(NC(=O)C(C)(C)C)nc(Cl)c2n1Cc1ccc(Cl)cc1`, the Inhibition is on record as 7.77%.

As for `Cc1ccc2nc(Cl)c(CNCc3cccs3)cc2c1`, the Inhibition is reported as 2.71%.

On to `Cc1[nH]c2cc(F)cc(F)c2c(=O)c1-c1ccc(Oc2ccc(OC(F)(F)F)cc2)cc1`, for which the Inhibition is reported as 11.17%.

For the molecule `CC1=Nc2ccc(Cl)cc2C(O)(c2ccc(C)cc2)N1CCN1CCCCC1` (configuration not stated), the Inhibition came to 19.52%.

Consider `CCc1ccccc1-n1c(C)cn2c3c(=O)n(C(C(=O)OC)C(C)C)c(=O)n(C)c3nc12` (configuration not stated), for which the Inhibition is given as 5.27%.

Take `N=C(N)c1ccc(-c2cc(-c3ccccc3)on2)cc1`: the Inhibition is 23.63%.

Regarding `NCC(=O)N1CCn2c(nc(-c3ccccc3)c2Nc2ccc3c(c2)OCO3)C1`, the Inhibition came to 11.35%.

As to `Cc1cc(O)nc(-n2nc(C)cc2C)n1`, the Inhibition was 9.17%.

Regarding `CCCCc1ccc(C(=O)Nc2nccc3ccccc23)nc1`, the Inhibition was 5.7%.

On to `CC1(COc2ccc(N3CCC(Oc4ccc(OC(F)(F)F)cc4)CC3)cc2)Cn2cc([N+](=O)[O-])nc2O1` (configuration not stated), for which the Inhibition worked out at 13.25%.

With `N#Cc1nc(-c2ccccc2F)oc1NCCc1ccccc1`, the Inhibition is 7.55%.

`O=C(Nc1ccc(F)c(-c2nc3cc(-c4ccccc4)cnc3[nH]2)c1)N1CCCC1`: the Inhibition is given as 13.16%.

With `CC1CCCCN1C(=O)NCCc1coc(-c2ccc(F)cc2)n1` (configuration not stated), the Inhibition is reported as 23.75%.

Consider `O=C(c1[nH]nc2c1CCCC2)N1CCN(Cc2ccc3c(c2)OCO3)CC1`, for which the Inhibition was found to be 14.51%.

As for `N#Cc1ccc(-c2cnc(N)c(-c3ccc(C(N)=O)cc3)n2)cc1`, the Inhibition came out at 16.7%.

In the next assay the test system is Escherichia coli. Particulars: Concentration 20 uM; ASSAY_TEST Inhibition of Bacterial Growth; detection method Absorption (OD600); MEDIA CAMHB; plate type 384well; NBS; CORNING #3640; time 18 hr.
`CCC(NC(=O)c1ccccc1NC(=O)c1ccc(C)cc1)C(=O)OC` (configuration not stated): the Inhibition is listed as 3.87%.

On to `O=C(CN1CCOCC1)Nc1ccc2ncnc(Nc3ccc(OCc4cccc(F)c4)c(Cl)c3)c2c1`, for which the Inhibition came to 4.06%.

In the case of `CC(=O)Nc1ccc(NC(=O)c2cc(-c3cc(Cl)ccc3O)n[nH]2)cc1`, the Inhibition turned out to be 10.03%.

With `C[C@]1(O)C[C@@H](c2nc(-c3ccc4ccc(-c5ccccc5)nc4c3)c3c(N)nccn32)C1` [LINSITINIB], the Inhibition stood at 6.95%.

For `Cc1ccc(S(=O)(=O)Nc2ccc(CN3CCN(C(=O)c4cccc(C#N)c4)CC3)cc2)cc1`, the Inhibition was found to be 3.52%.

`CC(C)n1ncc2c(C(=O)NCC(c3cccs3)N3CCOCC3)cc(-c3ccccc3)nc21` (configuration not stated): the Inhibition is listed as 3.42%.

Take `CC1=Nc2ccc(Cl)cc2C(c2ccccc2)N1CCNC(=O)CN(C)C` (configuration not stated): the Inhibition is 6.95%.

As for `COc1ccc(-c2onc(C(F)(F)F)c2-c2ccc(Cl)cc2)c(O)c1`, the Inhibition is on record as 5.79%.

In the case of `COc1cccc(-c2cc3c(Nc4cccnc4)nccc3[nH]2)c1`, the Inhibition is listed as -3.86%.

With `CCOc1ccc(-c2nc(NC(=O)CS(=O)(=O)c3ccccc3)sc2C)cc1`, the Inhibition is -0.36%.

As to `COc1cc(NC(=O)Cc2nn(C)c(=O)c3ccccc23)ccc1Cl`, the Inhibition amounted to 11.61%.

In the case of `COc1cc(-c2cc(-c3ccc(S(C)(=O)=O)cc3)cnc2N)ccc1O`, the Inhibition stood at 6.84%.

Turning to `O=C(NC1CC1)c1ccc(N2CCOc3ccc(Cl)cc32)s1`, the Inhibition is given as 8.85%.

For `COC(=O)c1cccc2oc(-c3cccc(OC)c3NC(=O)c3cc(-c4ccccc4)on3)nc12`, the Inhibition stood at 4.98%.

As for `O=C1COCc2ccc(Br)cc2N1Cc1ccc(C(F)(F)F)cc1`, the Inhibition came to 10.17%.

Take `CC1COC2(CCN(c3nc(=O)c4cc(C(F)(F)F)cc([N+](=O)[O-])c4s3)CC2)O1` (configuration not stated): the Inhibition was determined as 4.14%.

Consider `COc1ccc(-c2cnc3ccc(NCc4ccc(S(N)(=O)=O)cc4)nn23)cn1`, for which the Inhibition amounted to 10.16%.

With `Cc1noc(C)c1C(=O)N1CCCC(c2[nH]c3c(C)cccc3c2-c2ccncc2)C1` (configuration not stated), the Inhibition came to 12.41%.

As for `Cc1ccc(S(=O)(=O)n2cc(-c3ccnc(N)c3)c3cc(Br)cnc32)cc1`, the Inhibition was -3.65%.

As to `CC(C)(C)c1cc(C(=O)N2CCN(c3nccnc3C#N)CC2)n(Cc2ccccc2)n1`, the Inhibition turned out to be 10.32%.

`CCCCOC(=O)Nc1cc2nc(C3CCCCC3)[nH]c2cc1N1CCCC1`: the Inhibition was -0.47%.

On to `Cc1cc2nc(NC(=O)C(C)(C)C)nc(Cl)c2n1Cc1ccc(Cl)cc1`, for which the Inhibition is 0.73%.

Take `Cc1ccc2nc(Cl)c(CNCc3cccs3)cc2c1`: the Inhibition was -1.94%.

Take `Cc1[nH]c2cc(F)cc(F)c2c(=O)c1-c1ccc(Oc2ccc(OC(F)(F)F)cc2)cc1`: the Inhibition is recorded as -0.95%.

`CC1=Nc2ccc(Cl)cc2C(O)(c2ccc(C)cc2)N1CCN1CCCCC1` (configuration not stated): the Inhibition is reported as 11.5%.

As for `CCc1ccccc1-n1c(C)cn2c3c(=O)n(C(C(=O)OC)C(C)C)c(=O)n(C)c3nc12` (configuration not stated), the Inhibition was found to be 7.91%.

`N=C(N)c1ccc(-c2cc(-c3ccccc3)on2)cc1`: the Inhibition is listed as 12.9%.

Take `NCC(=O)N1CCn2c(nc(-c3ccccc3)c2Nc2ccc3c(c2)OCO3)C1`: the Inhibition is on record as -1.15%.

Regarding `Cc1cc(O)nc(-n2nc(C)cc2C)n1`, the Inhibition amounted to 6.91%.

As to `CCCCc1ccc(C(=O)Nc2nccc3ccccc23)nc1`, the Inhibition was -0.87%.

Consider `CC1(COc2ccc(N3CCC(Oc4ccc(OC(F)(F)F)cc4)CC3)cc2)Cn2cc([N+](=O)[O-])nc2O1` (configuration not stated), for which the Inhibition is on record as 11.79%.

Turning to `N#Cc1nc(-c2ccccc2F)oc1NCCc1ccccc1`, the Inhibition was determined as 2.58%.

For the molecule `O=C(Nc1ccc(F)c(-c2nc3cc(-c4ccccc4)cnc3[nH]2)c1)N1CCCC1`, the Inhibition is reported as -0.3%.

On to `CC1CCCCN1C(=O)NCCc1coc(-c2ccc(F)cc2)n1` (configuration not stated), for which the Inhibition amounted to 7.62%.

For the molecule `O=C(c1[nH]nc2c1CCCC2)N1CCN(Cc2ccc3c(c2)OCO3)CC1`, the Inhibition is on record as 7.99%.

For the molecule `N#Cc1ccc(-c2cnc(N)c(-c3ccc(C(N)=O)cc3)n2)cc1`, the Inhibition is given as 7.7%.

A word on the Inhibition: it is the change of the read-out against control, counted positive when it falls.
